Measured values reported in PubChem BioAssay AID743286 (National Center for Advancing Translational Sciences (NCATS), 2014).
Among all 1,100 compounds or so, about 340 (31%) were called active. Roughly 40% stayed inconclusive and do not appear here. Only a sample is shown. Unmarked numbers belong to inactive results. The call rests on the fitted dose curve; in most records, active means well fitted inhibition curve with a large enough effect; inconclusive means small, poorly fitted or top-dose-only effect; inactive means flat fitted curve, though single readings scatter.

target: Phosphatidylinositol 5-phosphate 4-kinase type-2 alpha (Homo sapiens) (UniProt P48426); test: qHTS for Inhibitors of PI5P4K: Confirmation in Primary Assay; settings: PI5P4Kalpha enzyme, ADP-Glo luminescence, 60 min; series mostly up to 76.9 µM; activity change, negative = inhibition: at the top concentration; further: nearly all actives have a fitted effect of over 65% in size
In short: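 Hits from a qHTS screen were retested in the same PI5P4Kα ADP-Glo format: 5 microM ATP, HEPES pH 7.4 buffer with CHAPS and EGTA, 60 min room-temperature reaction, single end-point luminescence read.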
On the % scale 0 is the no-effect control and ±100 the full control effect; potency means the concentration at half of the fitted maximal effect.

Sequence of Phosphatidylinositol 5-phosphate 4-kinase type-2 alpha (Homo sapiens) (P48426 whole entry, looked up): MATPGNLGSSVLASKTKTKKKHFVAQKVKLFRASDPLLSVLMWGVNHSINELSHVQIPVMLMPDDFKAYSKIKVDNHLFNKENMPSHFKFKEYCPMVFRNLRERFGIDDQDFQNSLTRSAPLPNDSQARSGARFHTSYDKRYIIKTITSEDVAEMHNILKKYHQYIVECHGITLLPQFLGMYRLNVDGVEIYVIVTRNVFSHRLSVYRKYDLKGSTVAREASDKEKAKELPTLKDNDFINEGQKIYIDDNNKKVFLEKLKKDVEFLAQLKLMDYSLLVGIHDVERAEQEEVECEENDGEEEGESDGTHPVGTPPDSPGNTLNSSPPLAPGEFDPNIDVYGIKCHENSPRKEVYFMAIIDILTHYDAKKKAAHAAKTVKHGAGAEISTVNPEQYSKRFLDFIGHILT

Compound	activity change, negative = inhibition	Potency
Cc1ccc(-c2cc3c(n2-c2ccc(C(=O)O)cc2)CCCC3=O)cc1	–	15.8 µM (active)
CC(C)(NC(=O)c1ccccc1)c1nc2ccccc2s1	-17.8%	–
COc1cc(Cl)c(C)cc1NC(=O)CSc1sc2c(O)cc(=O)[nH]c2c1C#N	–	5.01 µM (active)
COCCNC(=O)Nc1ccc2nc(-c3ccco3)c(-c3ccco3)nc2c1	–	6.31 µM (active)
O=C(CCN1CCc2ccccc2C(c2ccccc2)C1)c1ccc2c(c1)OCCO2 (centres undefined)	2.85%	–
COc1ccc(C(=O)c2sc(Nc3ccccc3F)nc2N)cc1	–	5.62 µM (active)
Nc1nc(N)c2cc(S(=O)(=O)c3cccc(C(F)(F)F)c3)ccc2n1	-26.5%	–
Cc1nc(CS(=O)(=O)c2ccccc2)cc(N2CCOCC2)n1	1.26%	–
COCCn1c(SCC(=O)Nc2cccc(S(N)(=O)=O)c2)nc2cc(Cl)ccc2c1=O	0.951%	–
CCOc1ccc(S(=O)(=O)N(C(=O)c2ccco2)c2cc3sc(=O)oc3c3ccccc23)cc1	-1.84%	–
O=C(N[C@@H](Cc1ccccc1)C(=O)OCc1ccccc1)c1nc[nH]c1C(=O)NC(c1ccccc1)c1ccccc1	7.69%	–
Fc1cccc(Cc2c(-c3ccco3)nc3ccc(Cl)cn23)c1	-18.6%	–
COc1ccc(C2=CC3=C(Br)C(=O)C(C)(OC(=O)c4cccs4)C(=O)C3=CO2)cc1 (centres undefined)	–	22.4 µM (active)
Cc1ccc(NC(=O)CN(C)C(=O)COc2ccc(C(=O)c3ccc(F)cc3)cc2)cc1	7.3%	–
Cc1cccc(NC(c2ccc(O)cc2)c2ccc3ccc(C)nc3c2O)n1 (centres undefined)	–	22.4 µM (active)
O=C(Nc1ccc2c(c1)OCCO2)c1ccccc1F	-15.9%	–
COCCN(C(=O)COC(=O)c1cc2c(s1)CCC2)c1c(N)n(Cc2ccccc2)c(=O)[nH]c1=O	–	3.16 µM (active)
Cc1ccc(C(CCN(Cc2ccccc2)C(=O)c2ccco2)c2ccco2)cc1 (centres undefined)	–	14.1 µM (active)
O=C(NCc1cc([N+](=O)[O-])ccc1O)c1cccc(NS(=O)(=O)c2ccccc2)c1	–	14.1 µM (active)
COc1cc(C(=O)Nc2scc(-c3ccc(Br)cc3)c2C(=O)O)cc(OC)c1OC	–	5.62 µM (active)
CC(C)(C)NC(=O)C(c1ccc(C#N)cc1)n1c(=O)c(-c2ccco2)nc2ccccc21 (centres undefined)	-23.1%	–
Cc1ccc(CNc2ncnc3ccc(-c4ccc(CO)o4)cc23)o1	-12.4%	–
O=C(NC(c1ccc(Cl)cc1)c1cc(Cl)c2cccnc2c1O)c1cccnc1 (centres undefined)	–	22.4 µM (active)
CC1Cc2ccccc2N1C(=O)CNc1cccc(S(=O)(=O)N2CCCC2)c1 (centres undefined)	-3.8%	–
O=C(NCC1CC1)c1ccc(Nc2nc3ccc(Br)cc3[nH]2)cc1	-15.7%	–
CCOC(=O)C1=C(CC)Nc2ccccc2N=C1NC(=O)c1ccc(S(=O)(=O)N(C)C)cc1	2%	–

Compound	activity change, negative = inhibition	Potency
N#CC1=C2SCN(c3ccccc3)CN2C(=O)CC1c1ccccc1Cl (centres undefined)	–	25.1 µM (active)
Cc1cccc(NC(=O)CNC(=O)c2cccc(-n3cccc3)c2)c1C	–	6.31 µM (active)
CSc1ncccc1C(=O)Nc1ccc(OC(F)(F)F)cc1	11.7%	–
Cc1ccc(-c2csc(NS(=O)(=O)c3cccc(F)c3)n2)o1	–	11.2 µM (active)
CCOC(=O)Nc1ccc2c(CNC(C)c3ccccc3OC)cc(=O)oc2c1 (centres undefined)	-1.24%	–
COc1ccc2ccccc2c1C1CC(=O)N2CN(C3CCCCC3)CSC2=C1C#N (centres undefined)	–	15.8 µM (active)
Cc1cc(NC(=O)CSc2cn(CCNC(=O)c3ccccc3)c3ccccc23)no1	–	14.1 µM (active)
CC(C)(C)[C@H]1C=C(C(=O)N2CCOCC2)O[C@@H](OCc2ccc(CO)cc2)C1	12.7%	–
COC(=O)c1ccc2c(c1)/C(=C/c1cc(Br)c(O)c(Br)c1)C(=O)N2	–	0.823 µM (active)
NC(=O)c1c(NC(=O)CN2CCCC2)sc2c1CCCC2	-1.83%	–
c1ccc(CNc2nc(NCC3CC3)nc3cc(-c4ccccc4)sc23)cc1	–	12.6 µM (active)
NS(=O)(=O)c1ccc(NC(=O)C2Cc3ccccc3CN2C(=O)c2ccco2)cc1 (centres undefined)	–	14.1 µM (active)
COC(=O)C1CCN(C(=O)c2cc(-c3ccco3)nc3ccccc23)CC1	–	3.98 µM (active)
O=[N+]([O-])c1ccc(-c2cc(-c3ccc(Cl)cc3)n[nH]2)cc1	-12.7%	–
CCc1nnc(NC(=O)CSc2sc3c(O)cc(=O)[nH]c3c2C#N)s1	–	12.6 µM (active)
Oc1cc2c(cc1C(c1ccc(Cl)c(Cl)c1)N1CCCC1)OCO2 (centres undefined)	–	12.6 µM (active)
O=S(=O)(Nc1nc(-c2ccccc2)cs1)c1cc(Cl)ccc1Cl	–	28.2 µM (active)
CN(CC(=O)Nc1c(Cl)cccc1Cl)C(=O)c1cccc(-n2cccc2)c1	–	14.1 µM (active)
CC(C)C(=O)N1CCN(c2ccccc2NC(=O)c2ccco2)CC1	-2.64%	–
COc1ccc(-c2csc(NC(=O)c3ccccc3F)c2C(=O)O)cc1	-21.7%	–
FC(F)(F)C1=Nc2cccc3cccc(c23)N1	–	3.98 µM (active)
O=S(=O)(c1ccccc1)N1N=C(c2cccs2)CC1c1ccc(Br)cc1 (centres undefined)	4.73%	–
CCn1c(C(=O)OC)cc2c1ccn2-c1ccc(F)cc1	12%	–
COc1ccc2nc(-c3ccco3)c(-c3ccco3)nc2c1	–	10 µM (active)
O=C(O)c1cccc(NC(=O)c2cn(-c3ccccc3)nc2-c2cc3ccccc3o2)c1	–	14.1 µM (active)
CCn1c(CC(=O)Nc2ccccc2F)nnc1SCC(=O)NC1CCCCC1	1.05%	–

Compound	activity change, negative = inhibition	Potency
COc1ccc(N2CSC3=C(C#N)C(c4ccc(OC)c(OC)c4)CC(=O)N3C2)c(OC)c1 (centres undefined)	–	12.6 µM (active)
Cc1cc2nc(-c3ccco3)c(Cc3cccc(F)c3)n2c(C)c1Br	–	6.31 µM (active)
O=C(O)C1Nc2c(Cl)cc(Cl)c(Cl)c2C2C=CCC12 (centres undefined)	–	8.91 µM (active)
CNC(=O)c1nc(C)n(-c2ccc(Cl)cc2Cl)n1	2.37%	–
CC(=O)N1CCN(S(=O)(=O)c2cccc(C(=O)Nc3ccc(F)c(F)c3)c2)CC1	1.67%	–
COc1cc(CNc2ccc(N3CCCC3)cc2)cc(Cl)c1OC	-18.4%	–
COc1ccc(-c2cc(C(F)F)n3ncc(C(=O)n4ccnc4C)c3n2)cc1	-18.4%	–
CC1CCCCC1NC(=O)COC(=O)c1c2c(nc3ccccc13)/C(=C\c1ccco1)CC2 (centres undefined)	–	1.26 µM (active)
Cc1cc2[nH]c3c4ccccc4nc(C)c3c2cc1C	–	28.2 µM (active)
O=S(=O)(c1ccccc1)c1nc(-c2ccco2)oc1N1CCCCCC1	-3.6%	–
CCCCn1c(=O)[nH]c(=O)c2c1nc(-c1ccc(-c3ccccc3Br)o1)n2CC	-29.7%	–
COCCOC(=O)c1[nH]c2c(c1C)C(=O)CC(c1ccco1)C2 (centres undefined)	–	15.8 µM (active)
Cc1ccc(NCC(=O)Nc2ccc(Br)cc2)cc1C	8.83%	–
NS(=O)(=O)c1cc(C(=O)NC2CCSc3ccccc32)ccc1Cl (centres undefined)	–	0.891 µM (active)
O=C(NCc1ccccc1)C(c1ccccc1)n1c(=O)c(-c2ccco2)nc2ccccc21 (centres undefined)	-24.1%	–
O=C(Nc1ccc(S(=O)(=O)Nc2nccs2)cc1)c1nn(-c2ccc(F)cc2)ccc1=O	–	15.8 µM (active)
CC(C)NC(=O)N1c2ccccc2Sc2ccccc21	-2.11%	–
O=C(Cc1cccs1)N(CC1CCCO1)C1(C(=O)NC2CCCCC2)CCCCC1 (centres undefined)	1.04%	–
O=C(Nc1cc(S(=O)(=O)N2CCOCC2)ccc1O)c1ccc(NS(=O)(=O)c2ccc(Cl)s2)cc1	–	20 µM (active)
COCCN(CC(=O)NCC1CCCO1)C(=O)CCC(=O)Nc1ccccn1 (centres undefined)	-2.19%	–
Cn1c(=O)c2[nH]c(-c3ccc(S(=O)(=O)O)cc3)nc2n(C)c1=O	–	12.6 µM (active)
O=C(NCc1ccco1)c1c2c(nc3ccccc13)CCC2	–	10 µM (active)
COc1ccc(CNC(=O)CCCn2nc(C)c([N+](=O)[O-])c2C)cc1OC	4.88%	–
COC(=O)c1c(NC(C)=O)sc(C(=O)Nc2ccccc2)c1C	-0.19%	–
Cc1cc(Oc2ccc(C#N)cc2)nc(NCc2ccccc2)n1	-2.08%	–
Cc1ccc(CNC(=O)CCS(=O)(=O)c2ccc(Cl)cc2)cc1	1.11%	–

Compound	activity change, negative = inhibition	Potency
CCc1nnc(NC(=O)c2ccc(S(C)(=O)=O)cc2)s1	-2.39%	–
Cc1ccc(NC(=O)Nc2cccs2)cc1	-9.22%	–
Nc1nc(Nc2ccccc2F)sc1C(=O)c1ccccc1	–	14.1 µM (active)
COc1ccc(CCNC(=O)C2CC(c3cccc(F)c3)=NO2)cc1 (centres undefined)	-4.13%	–
O=C(Nc1ccc2nc(-c3ccco3)c(-c3ccco3)nc2c1)N1CCN(c2ccccn2)CC1	–	11.2 µM (active)
Cc1cc(-c2nc3c4c5c(sc4[nH]c(=O)n3n2)CCC5)c(C)o1	–	15.8 µM (active)
COc1ccc(CCNC(=O)c2cc(-c3ccco3)nc3ccccc23)cc1	–	15.8 µM (active)
Cc1ccc([N+](=O)[O-])cc1Nc1nc(N2CCOCC2)nc(N2CCOCC2)n1	2.38%	–
CC(C)(C)NC(=O)Nc1ccc(Cn2cc(C(F)(F)F)ccc2=O)cc1	5.44%	–
COc1ccccc1N1CCN(C(=O)c2ccc(C(C)(C)C)cc2)CC1	0.452%	–
CC1=NN(c2nc(-c3ccc(Cl)cc3)cs2)C(=O)C1	–	15.8 µM (active)
CCOc1ccc(CCNS(=O)(=O)c2cn(C)cn2)cc1OCC	-0.0108%	–
NC(=O)C1CCN(c2cc(Cl)nc(N)n2)CC1	-5.15%	–
CC(C)(C(=O)N1CCC1(C)C(=O)NS(=O)(=O)c1ccc(C#N)cc1)c1ccccc1 (centres undefined)	0.35%	–
O=C(Nc1nccs1)c1cc(-c2ccco2)nc2ccccc12	–	3.98 µM (active)
Cc1ccc(S(=O)c2ccc(NC(=O)C3CC3)cc2C#N)cc1 (centres undefined)	0.926%	–
Cc1csc(NC(=O)CSc2sc3c(O)cc(=O)[nH]c3c2C#N)n1	–	14.1 µM (active)
COc1cc(C(=O)Nc2scc(-c3ccccc3)c2C(=O)O)cc(OC)c1OC	–	12.6 µM (active)
COc1ccc2c(c1)c(=O)oc1c(C)c(OCc3cc(C(=O)O)oc3C)ccc12	–	17.8 µM (active)
O=C1COc2ccc(S(=O)(=O)NCCc3ccccc3)cc2N1	2.64%	–
COc1ccc(CCCc2nnc(SCc3nc4ccccc4c(=O)[nH]3)n2C)cc1	-2.05%	–
Cc1cc(C)cc(NC(=O)Cn2nnc(C(=O)NCc3ccc(F)cc3)c2N)c1	-0.223%	–
O=C(Nc1ccc(Cl)cc1)Nc1ccccc1CC[N+](=O)[O-]	-4.4%	–
Clc1ccc2nc(CSc3nc4ccccc4o3)cn2c1	3.79%	–
CCc1ccc(C2CC(=O)N3CN(c4ccccc4)CSC3=C2C#N)cc1 (centres undefined)	–	28.2 µM (active)
O=C(NC1CCCC1)C(c1ccncc1)N(C(=O)c1csnn1)c1ccccc1F (centres undefined)	2.88%	–
